The values that follow come from PubChem BioAssay AID1851 (National Center for Advancing Translational Sciences (NCATS), 2009).

Among all 16,000 compounds or so, about 4,000 (25%) were called active. Another 26% or so got no clear call; they are omitted. Not all results are given here. Unmarked numbers belong to inactive results. The call rests on the fitted dose curve; in most records, active means well fitted curve in the direction sought with a large enough effect; inconclusive means small, poorly fitted or top-dose-only effect, or effect the other way; inactive means no such curve, though single readings can be large or run the other way.
On the % scale 0 is the no-effect control and ±100 the full control effect.

Sequence of Cytochrome P450 2C9 (Homo sapiens) (P11712 whole entry, looked up): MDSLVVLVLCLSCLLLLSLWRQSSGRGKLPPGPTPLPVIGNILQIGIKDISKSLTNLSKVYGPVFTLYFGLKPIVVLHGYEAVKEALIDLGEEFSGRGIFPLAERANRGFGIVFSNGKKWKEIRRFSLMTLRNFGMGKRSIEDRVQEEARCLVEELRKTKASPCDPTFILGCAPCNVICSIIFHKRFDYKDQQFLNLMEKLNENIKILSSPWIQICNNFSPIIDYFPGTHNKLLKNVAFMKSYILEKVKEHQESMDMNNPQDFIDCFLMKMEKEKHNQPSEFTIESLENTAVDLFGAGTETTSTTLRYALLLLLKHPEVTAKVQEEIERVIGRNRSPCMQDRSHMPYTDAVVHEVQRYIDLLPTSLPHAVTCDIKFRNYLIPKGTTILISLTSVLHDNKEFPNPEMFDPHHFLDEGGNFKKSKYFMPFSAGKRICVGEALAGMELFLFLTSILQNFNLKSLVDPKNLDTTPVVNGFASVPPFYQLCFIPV

The experiment concerns the target Cytochrome P450 2C9 (Homo sapiens) (UniProt P11712). Put plainly: Cytochrome panel assay with activity outcomes. Conditions: recombinant CYP, pro-luciferin dealkylation, luminescence, p450-cyp2c9; series mostly up to 57.1 µM.
Consider `Cc1ccc(NS(=O)(=O)c2cc(C(=O)N3CCc4ccccc4C3)ccc2Cl)cc1`, for which the AC50 was 2510 nM (active).

For the compound `CC(=O)NCCNc1ncnc2ccc(-c3cccc(NS(C)(=O)=O)c3)cc12`, the activity, negative = inhibition was -12.9% [at 2.29 µM]. Turning to `COc1ccc(CNc2ncnc3ccc(-c4cccnc4)cc23)c(OC)c1`, the activity, negative = inhibition is -24.5% [at 2.29 µM].

`CCC(NC(=O)c1ccccc1NC(=O)c1ccco1)C(=O)NC1CCCCC1` (stereo not given): the AC50 was 7080 nM (active). Turning to `CC(=O)c1cccc(NS(=O)(=O)c2ccc(N/C=C\C(=O)c3ccc(F)cc3)cc2)c1`, the AC50 was 2820 nM (active). With `N/N=C1/CC(=O)NC(=O)N1`, the activity, negative = inhibition was 28.1% [at 11.4 µM]. As to `COc1cccc(NC(=O)COC(=O)c2nc3nccc(C)n3n2)c1`, the AC50 result was “inactive”.

As to `CN1CCC[C@@H]1CCO[C@](C)(c1ccccc1)c1ccc(Cl)cc1`, the AC50 entry was “inactive”. Take `CNc1nc(-c2ccccc2C(F)(F)F)nc2ccccc12`: the activity, negative = inhibition is 19.6% [at 2.29 µM]. In the case of `CCN(CCO)C[C@H]1CCC[C@H]2CCCC[C@@H]21`, the activity, negative = inhibition was 1.06% [at 11.4 µM]. Still for that read-out and setting: under `CC[N+](CC)(CC)CCOc1cccc(OCC[N+](CC)(CC)CC)c1OCC[N+](CC)(CC)CC` stands 22.4% [at 25.6 µM]; under `CNc1ccnc(-c2ccccc2C)n1`, 24.5% [at 2.29 µM]; under `COc1ccccc1-c1cc(NCc2cccnc2)ncn1`, -17.3% [at 2.29 µM].

As for `COC(=O)c1ccc(/C=N\NC(=O)c2ccc(C)cc2Cl)cc1`, the AC50 is 8910 nM (active). For `FC(F)(F)c1cc(CN2CCCC3(CCNCC3)C2)cc(C(F)(F)F)c1`, the AC50 result is “inactive”. On the same count and under the same terms, under `CN(CC(=O)Nc1ccc(F)c(F)c1)S(=O)(=O)c1cccc2nsnc12` stands 355 nM (active). With `Oc1ccccc1CNn1cnnc1`, the AC50 entry is “inactive”. Take `Cc1noc(C)c1C(=O)N1CCC2(CC1)CN(c1ncccn1)C2`: the AC50 entry was “inactive”. On the same count and under the same terms, with `CC(C)Cn1c(N)c(C(=O)CSc2ccc3c(c2)OCCO3)c(=O)n(C)c1=O` the figure was 3550 nM (active); with `O=C(Oc1ccccc1)N1CCC2(CCCN(c3ccc(-c4ccccc4)cc3)C2)CC1`, “inactive”. `CN1CCC(=C2c3ccccc3C=Cc3ccccc32)CC1`: the AC50 result is “inactive”. On to `CCN(CC)c1ncnc2c1sc1nc(C)cc(C)c12`, for which the AC50 was 17800 nM (active). In the case of `Cc1cc(N2CCOCC2)nc(SCc2ccc(Cl)cc2Cl)n1`, the AC50 is 7940 nM (active). As to `COc1ccccc1CNc1cc(-c2cccc(C#N)c2)ncn1`, the activity, negative = inhibition was 8.28% [at 2.29 µM]. With `O=C(Nc1ccccc1C(=O)Nc1ccc2c(c1)OCO2)c1ccco1`, the AC50 was 1410 nM (active).

Take `CO[C@H]1COC(=O)[C@H]2CCCN2C(=O)[C@@H](C)COC(=O)C/C=C\[C@@H]1C`: the activity, negative = inhibition was 7.11% [at 11.4 µM]. Consider `Cc1cccc(N/C(N)=N/c2nc(C)cc(C)n2)c1`, for which the AC50 entry is “inactive”. Same read-out and setting: with `CC(C)[C@H](N)c1nnc(SCc2ccc(Cl)cc2)o1` the figure was 1780 nM (active). On to `Cc1nc2cnc(N(C)C)nc2n(-c2ccccc2)c1=O`, for which the AC50 entry was “inactive”.

For the compound `CC1=NNC(=O)C1CCC(=O)N/N=C\c1ccccc1[N+](=O)[O-]` (stereo not given), the AC50 entry is “inactive”.

`Cc1cc(C)c2c(N=NN(C)C)[nH]nc2n1`: the AC50 entry was “inactive”.

`COc1ccc(-n2c(=O)c(C)nc3cnc(OC)nc32)cc1`: the AC50 entry was “inactive”. Same read-out and setting: with `Cc1ccc(S(=O)(=O)N[C@H](C(=O)Oc2ccc3c(C(F)(F)F)cc(=O)oc3c2)c2ccccc2)cc1` the figure was 10000 nM (active); with `c1ccc2c(c1)ncn2-c1ccc(-c2ccnc(-c3ccncc3)n2)cc1`, 224 nM (active); with `COc1nc(/C(N)=N/O)nc(N2CCCCC2)n1`, “inactive”. `COc1cc(NC(=O)c2cc3nc(-c4ccccc4)cc(-c4ccccc4)n3n2)cc(OC)c1OC`: the AC50 was 2240 nM (active). For the compound `O=C(NCCC1=CCCCC1)C1CCCN(c2nc3ccccc3o2)C1` (stereo not given), the AC50 was 3550 nM (active). Regarding `CCN1C(=O)C(CC(=O)Nc2ccc(Br)cc2)N(CCCc2ccccc2)C1=S` (stereo not given), the AC50 is 708 nM (active). On the same count and under the same terms, with `CCNc1ncc2nc(-c3ccc(Cl)cc3)c(=O)n(Cc3cccc(OC)c3)c2n1` the entry was “inactive”; with `CCOC(=O)C1=C(C)N=C2c3ccccc3C(=O)C2C1c1ccc(C)cc1` (stereo not given), 891 nM (active); with `CCOC(=O)C1=C(C)N=C2c3ccccc3C(=O)C2C1c1ccc(Cl)cc1` (stereo not given), 562 nM (active). On to `O=C(Cc1ccccc1)NCCSCc1ccc(Cl)cc1`, for which the AC50 was 3980 nM (active). Consider `CCC(C)NS(=O)(=O)c1ccc(OCC(=O)Nc2ccc3c(c2)OCCO3)cc1` (stereo not given), for which the AC50 was 3980 nM (active). For the compound `O=C(Nc1ccccc1C(=O)NCCc1ccccc1)c1ccco1`, the half-maximal activity concentration (AC50) was 2820 nM (active).

For `Cc1c(N(C)CS(=O)(=O)O)c(=O)n(-c2ccccc2)n1C`, the activity, negative = inhibition was -0.666% [at 25.6 µM]. For `O=C(O)COC(=O)Cc1ccccc1Nc1c(Cl)cccc1Cl`, the AC50 was 1580 nM (active).

For the compound `COc1ccccc1CN1CC[C@@]2(CCCN(S(C)(=O)=O)C2)C1`, the AC50 entry is “inactive”. As to `CN(Cc1ccco1)c1ccnc(-c2ccccc2C(F)(F)F)n1`, the activity, negative = inhibition is -4.94% [at 2.29 µM].

Take `O=C(O)[C@@H]1C[C@@H](C(=O)O)N1`: the AC50 entry was “inactive”. As to `CCCC[C@@H]1C[C@H]1C(NC(=O)c1ccc(-c2ccccc2)cc1)c1ccc(-c2ccccc2)cc1` (stereo not given in full), the AC50 entry was “inactive”. In the case of `CN(C)c1ncc2nc(-c3ccc(Cl)cc3)c(=O)n(Cc3cccs3)c2n1`, the AC50 entry was “inactive”. Regarding `CC(=O)O[C@]12CC[N@+]3(C)CCCC[C@@H]3[C-]1Nc1ccccc12`, the activity, negative = inhibition is 2.24% [at 11.4 µM].

As for `CN(Cc1ccco1)c1cc(-c2ccoc2)ncn1`, the activity, negative = inhibition is -1.76% [at 2.29 µM]. For `COc1ccc(C(F)(F)F)cc1N/C=C\c1nnnn1-c1ccccc1`, the AC50 was 4470 nM (active).

As to `Cc1ccc(C)c(C(=O)CN2C(=O)c3ccccc3S2(=O)=O)c1`, the AC50 result was “inactive”.

With `CN(CC(=O)O/N=C(\N)c1ccccn1)S(=O)(=O)c1ccccc1`, the AC50 result is “inactive”.

For `COC(=O)c1c(NC(=O)c2ccco2)sc2c1CCC2`, the AC50 was 2820 nM (active). For the compound `CCN1C(=O)C(CC(=O)Nc2ccc(OC)cc2)N(Cc2cccs2)C1=S` (stereo not given), the AC50 is 7080 nM (active).

In the case of `Cc1ccc(NS(=O)(=O)c2cc(C(=O)NCc3ccccn3)ccc2Cl)cc1`, the concentration at half-maximal activity (AC50) is 17800 nM (active). In the case of `Nc1nc(Cl)cc(NCCO)n1`, the activity, negative = inhibition is 2.74% [at 11.4 µM].

As a reminder, the AC50 is the midpoint of the concentration-response curve, whichever way the signal moves.
